# Assay outcomes (PubChem BioAssay)
# PP1 inh: PP1-alpha phosphatase inhibitors, primary screen, counter-screen for PP5 inhibitor project, biochemical, fluorescence, OMFP substrate, single point; Serine/threonine-protein phosphatase PP1-alpha catalytic subunit (Homo sapiens), P62136; purified PP1alpha; inhibition, % at 6.7 µM; 320,000 compounds, 0.9% hits;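 active = inhibition above the mean inhibition of all tested compounds plus 3 SD, computed separately for each screening campaign, cut at about 15% in these data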
# SKKanGAS inh: S. pyogenes SKKanGAS growth inhibitors in kanamycin, primary screen, streptokinase expression inhibitor project, SKKanGAS strain, BacTiter-Glo luminescence; 6 h; inhibition, % at 7.5 µM; 300,000 compounds, 1.3% hits; AID 1662, 2009;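 active = mean replicate score, as percent of positive control median, at least 50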;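 also: strain carries kanamycin resistance gene driven by streptokinase promoter and grows in 40 µg/ml kanamycin; loss of luminescence reflects streptokinase promoter inhibition or plain growth inhibition; 0% = median of DMSO wells and 100% = positive control at its reference dose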
# Exocytosis inh: LAMP-1 surface exposure blockers, TALL-104 cells – cell-based, flow cytometry, MLPCN library, primary screen. 360,000 compounds, 0.66% hits. AID 651702, 2012. inhibition, % at 10 µM. TALL-104 LAMP-1 surface exposure; cells stimulated with thapsigargin and PMA;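 active = inhibition above about 55%, limit read from the data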
# IDE cell inh: human IDE inhibitors in live cells, primary screen, fluorescence polarization, HEK cells, FAbetaB substrate; Insulin-degrading enzyme (Homo sapiens), P14735; FAbetaB cleavage; inhibition, % at 5.59 µM; 320,000 compounds, 0.41% hits; AID 434962, 2010;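 active = percent inhibition above the average of all tested compounds plus 3 SD, set per screening campaign, cut at about 16% in these data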;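 also: IDE supplied by intact live HEK cells; FP after avidin binding of uncleaved biotin substrate so inhibition keeps polarization high; 0% = DMSO wells and 100% = 60 µM reference IDE inhibitor Ii1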
# IDE cell activ: human IDE activators in live cells, primary screen, fluorescence polarization, HEK cells, FAbeta-B substrate. Insulin-degrading enzyme (Homo sapiens), P14735. FAbeta-B cleavage; 0% vehicle, 100% cell-free pure enzyme wells. activation, % at 5.96 µM. 340,000 compounds, 0.073% hits;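 active = activation above the mean of all tested compounds plus 3 SD, set per screening campaign, cut at about 17% in these data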
# PP5 inh: PP5 phosphatase inhibitors, primary screen, biochemical, fluorescence | Serine/threonine-protein phosphatase 5 (Homo sapiens), P53041 | inhibition, % at 6.7 µM | AID 1987, 2009 | purified PP5c, OMFP substrate fluorescence | 320,000 compounds, 0.18% hits;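 active = inhibition above the campaign's mean inhibition across all tested compounds plus 3 SD, cut at about 9.5% in these data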;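 also: 0% = DMSO only and 100% = 100 µM cantharidin control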
# Target sequence (P53041 whole entry, looked up): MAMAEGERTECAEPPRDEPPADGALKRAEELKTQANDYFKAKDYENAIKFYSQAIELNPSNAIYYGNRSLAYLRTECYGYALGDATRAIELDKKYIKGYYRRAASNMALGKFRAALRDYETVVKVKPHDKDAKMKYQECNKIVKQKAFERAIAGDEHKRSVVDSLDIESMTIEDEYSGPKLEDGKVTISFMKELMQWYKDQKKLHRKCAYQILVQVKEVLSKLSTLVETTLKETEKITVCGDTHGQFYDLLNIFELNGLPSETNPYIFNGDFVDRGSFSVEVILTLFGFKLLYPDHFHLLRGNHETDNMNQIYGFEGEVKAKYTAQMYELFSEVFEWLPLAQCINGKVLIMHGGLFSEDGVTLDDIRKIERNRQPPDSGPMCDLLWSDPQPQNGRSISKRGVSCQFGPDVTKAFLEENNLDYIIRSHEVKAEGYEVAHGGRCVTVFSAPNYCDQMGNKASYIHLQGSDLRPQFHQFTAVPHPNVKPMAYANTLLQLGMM
# * hit, by the source's call; ? = inconclusive; · = no result given. Shown are actives, neighbours in structure and some others; about 2.8% of the full set was active somewhere.
SMILES,PP1 inh,SKKanGAS inh,Exocytosis inh,IDE cell inh,IDE cell activ,PP5 inh
O=c1c2ccccc2nc(-c2ccco2)n1CCc1ccc(O)cc1,-3,12,24,0,4,-1
O=C(Oc1c(Cl)cc(Cl)c2cccnc12)c1cccs1,5,92*,-1,-2,4,0
CCN1C(=NCCc2cccs2)N[C@@H](c2cccs2)C(C(=O)OC)=C1C,-6,2,-8,0,2,-1
COc1ccccc1NC(=O)c1cc2cc(Br)ccc2cc1O,3,53*,-3,4,-4,5
Cc1[nH]n(-c2ccccc2)c(=O)c1C=Nc1cccc2cccnc12,16*,-5,0,15,-4,2
COc1ccc2cc(C(=O)N/N=C/c3sc4ccccc4c3O)ccc2c1,9,10,13,14,-25,2
CCCc1nc(NCCO)c(C#N)c2c1CCCC2,2,-2,0,1,·,2
CC(C)Cc1csc(NC(=O)c2ccc(Br)cc2)c1C(=O)O,-1,70*,-4,6,-6,-2
CCN(CC)c1ccc(NC(=O)c2ccc3c(c2)c(C)c(C)n3C)cc1,17*,-3,5,-1,4,3
C[C@H]1[C@@H](Cc2cc(Cl)cc(Cl)c2)N(c2ccccc2)c2ccccc2CN1Cc1ccccc1,·,·,-4,·,·,·
CC(=O)Nc1ccc(C#Cc2ccc(NC(C)=O)cc2)cc1,-3,84*,-3,2,4,-2
O=C(N/N=C/c1cc(Cl)ccc1O)c1ccncc1,-1,99*,-3,-7,-8,4
CCn1cc(S(=O)(=O)NCCc2ccc(OC)c(OC)c2)cn1,-6,-9,1,-1,0,1
COc1ccc(-c2cn[nH]c2-c2ccc(OCC(=O)NN)cc2O)cc1,·,14,16,·,-3,·
COc1cccc(/C=N/NC(=O)c2nnn(-c3nonc3N)c2C(C)C)c1OCc1ccc(F)cc1,3,60*,-2,-1,6,2
CC(C)c1ccc(C(=O)NC(=S)Nc2ccc3[nH]c(=O)[nH]c3c2)cc1,5,?,2,-1,1,0
COc1ccccc1CC(Cc1nc2ccccc2[nH]1)c1nc2ccccc2[nH]1 (centres undefined),-2,23,0,4,6,0
CCOc1ccc(C(=O)NCC2CCCN2S(=O)(=O)c2cccs2)cc1 (centres undefined),-7,53*,4,-3,2,2
CCCc1nc2sc3c(c2c(=O)n1NC(=O)c1ccco1)CC(C)(C)OC3,-3,3,-4,1,6,0
O=C(CNc1ccc(F)cc1)N/N=C/c1c(O)ccc2ccccc12,3,96*,6,-5,-4,3
CC1=Nc2ccccc2/C1=C/c1sc(=N)n(-c2nccs2)c1O,6,98*,27,14,-7,4
O=C(CNc1cccc2ccccc12)N/N=C/c1ccc[nH]1,0,50*,-8,9,7,2
Clc1ccccc1C=NNc1ccccn1,·,·,-5,·,6,·
C/C=C/c1cccc(-c2nc(C(=O)N3CCCCC3)cc3c2[C@@H](CCO)N(C(=O)NC(C)C)C3)c1,·,·,-1,·,·,·
O=C(CSc1ccc(Cl)cc1)Nc1ccccc1N1CCN(C(=O)c2ccc(Cl)cc2)CC1,15*,32,-2,3,5,1
SMILES,PP1 inh,SKKanGAS inh,Exocytosis inh,IDE cell inh,IDE cell activ,PP5 inh
CCCCNC(=O)C(=O)N/N=C/c1ccc(OCc2ccccc2)cc1,7,-5,-2,2,-3,-2
CC1CCN(C(=O)CSc2nnc3c(n2)[nH]c2ccccc23)CC1,3,11,0,-4,-3,2
Nc1nc(CN2CCN(Cc3ccccc3)CC2)nc(N2CCCc3ccccc32)n1,-4,6,-11,-5,0,0
O=C(c1cc(-c2ccccc2)n[nH]1)N1CCc2c([nH]c3ccccc23)C1c1ccccn1 (centres undefined),1,75*,-1,9,-2,8
C#CCOCCOCCOCCNc1nc(N2CCN(C(=O)[C@H](Cc3cc4ccccc4[nH]3)n3cc([C@@H](N)C(C)CC)nn3)CC2)nc(N2CCN(C(=O)[C@H](CCCCN)n3cc([C@@H](N)CC(C)C)nn3)CC2)n1 (some centres undefined),16*,9,·,4,·,2
O=C(Nc1ccc(Nc2ccccc2)cc1)c1ccc(Cl)c([N+](=O)[O-])c1,5,6,99*,0,-1,6
CCOC(=O)C1=C(C)NC(C)=C(C(=O)OCC)C1c1ccc([N+](=O)[O-])s1,2,51*,2,3,·,4
COC(=O)c1cc(NC(=O)Nc2cccc(Cl)c2)ccc1Cl,2,22,4,0,1,5
O=C(NC(=S)Nc1ccc2[nH]c(=O)[nH]c2c1)c1ccccc1[N+](=O)[O-],-1,-2,-2,2,0,-2
N#Cc1c(NC(=S)NC(=O)C2CCCC2)sc2c1CCCCC2,2,76*,11,5,-4,2
CCn1c(SCC(=O)N(C)Cc2ccc(OC)c(F)c2)nc2cc(S(N)(=O)=O)ccc21,4,-4,-2,0,3,2
O=[N+]([O-])c1cnc(Sc2ccncn2)c([N+](=O)[O-])c1,·,·,68*,·,·,·
CC(C)(C)C(=O)Cn1ncc(Br)c(Br)c1=O,·,1,-1,·,1,·
CC(=O)N1CCN(c2ncnc3ccccc23)CC1,6,5,3,8,2,2
O=C(COc1ccc(Cl)cc1Cl)Nc1ccc(CN2CCOCC2)cc1,2,103*,1,-3,5,1
O=C(NNC1=Nc2ccccc2SC1)c1ccc(Cl)cc1,1,90*,28,3,8,2
